Data on two molecules can be found in PubChem BioAssay (NCI).

Where “and” joins values, the source holds several entries; their conditions need not be identical. Identical values can stand only once. Compounds without any hit were thinned out: in the full panel of roughly 83,000, 20% have a hit.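 For each line, cells grew in 96-well plates with the test compound present at a single concentration for 48 hours.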 Calls of active or inactive are those of the source. Rule for the calls: active = growth percent below 10; inactive = the rest.

Holding throughout (experiment): NCI-60 one-dose screen, 48 h (100 = growth as untreated, 0 = no growth, -100 = all killed)
Assay [1] concerns NCI-H23 lung. To be noted: 10 µM.
The test system of assay [2] is NCI-H226 lung. The settings on record: 10 µM.
Assay [3] concerns NCI-H322M lung. To be noted: 10 µM.
In assay [4] the test system is HOP-62 NSCLC. To be noted: 10 µM.
Assay [5] relates to NCI-H460 lung. The settings on record: 10 µM.
Assay [6] concerns HOP-92 NSCLC. To be noted: 10 µM.
Assay [7] concerns NCI-H522 lung. To be noted: 10 µM unless noted.
The test system of assay [8] is A549/ATCC NSCLC. The settings on record: 10 µM.
The subject of assay [9] is 786-0 renal. The settings on record: 10 µM.
The subject of assay [10] is COLO 205 colon. To be noted: 10 µM.
Assay [11] relates to DU-145 prostate. To be noted: 10 µM unless noted.
For assay [12], the system named is K-562 leukemia. To be noted: 10 µM.
Assay [13] concerns MALME-3M melanoma. To be noted: 10 µM.
The test system of assay [14] is MDA-MB-231 breast. The settings on record: 10 µM.
The subject of assay [15] is RXF 393 renal. The settings on record: 10 µM unless noted.
Assay [16] has as its system SF-268 CNS. To be noted: 10 µM.
Assay [17] deals with SF-295 CNS. The settings on record: 10 µM.
The subject of assay [18] is SF-539 CNS. The settings on record: 10 µM.
Assay [19] deals with UACC-257 melanoma. To be noted: 10 µM.
Assay [20] relates to M14 melanoma. The settings on record: 10 µM.

With `Nc1nc(=S)c2ncn(C3OC(CO)C(O)C3O)c2[nH]1` (stereo not given), the growth is 102% (inactive) and 25.8% (inactive) in assay [1]; 113% (inactive) and 35.5% (inactive) in assay [2]; 128% (inactive) and 64.3% (inactive) in assay [3]; 106% (inactive) and 35.4% (inactive) in assay [4]; 120% (inactive) and 9.3% (active) in [5]; 29.5% (inactive) in assay [6]. The growth was 96.7% (inactive) and -12% (active) in assay [7]; 92.9% (inactive) and 27.9% (inactive) in [8]; 103% (inactive) and 22.2% (inactive) in assay [9]; 155% (inactive) and 12.4% (inactive) in [10]; 108% (inactive) and 23.2% (inactive) in [11]; 108% (inactive) in assay [12]. Further, the growth in assay [13] was 170% (inactive) and 15% (inactive); in assay [14], 105% (inactive) and 26.1% (inactive); in assay [15], 108% (inactive) and -8.38% (active); in [16] it was 101% (inactive) and 34.5% (inactive); in assay [17] it was 109% (inactive) and 18.3% (inactive); in [18], 107% (inactive) and 22.3% (inactive). Moreover, the growth in assay [19] was 98.9% (inactive) and 31.5% (inactive); in assay [20] it was 109% (inactive) and 15.5% (inactive).
Take `Clc1cc(Cl)c(Cl)nn1`: the growth in assay [1] was 105% (inactive); in [2], 99.8% (inactive); in assay [3], 109% (inactive); in assay [4], 94.2% (inactive); in [5], 99% (inactive); in assay [6], 91.9% (inactive). The growth is 80.7% (inactive) in assay [7]; 57.9% (inactive) in [8]; 99.4% (inactive) in assay [9]; 120% (inactive) in assay [10]; 115% (inactive) in assay [11]; 106% (inactive) in assay [12]. For the same molecule, the growth in [13] was 109% (inactive); in [14], 105% (inactive); in assay [15], 122% (inactive); in [16], 101% (inactive); in assay [17], 107% (inactive); in assay [18], 100% (inactive). In addition, the figures for the growth in assay [19] and in assay [20] were 70.4% (inactive) and 93% (inactive), respectively.
